Measurements as given in the supplement of paper PMC11172423.
Unmarked numbers belong to inactive results.

Columns and labels:
[1] = system: Falciformispora senegalensis CBS197.79; assay: growth relative to untreated control; higher = less inhibition, active = 20 or less
Method in brief: (§1)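 Compound at 100 or 25 µM was applied for 7 days at 37 °C to hyphal fragments of M. mycetomatis MM55 or F. senegalensis CBS197.79 in 96-well plates. Fragments were suspended in colourless RPMI 1640 with L-glutamine and MOPS at 68–72% transmission at 660 nm, and viability was read with MTS (2 h, 490 nm) or resazurin (600 nm). Growth is reported as blank-corrected metabolic activity relative to the blank-corrected untreated growth control.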

[2] = system: Madurella mycetomatis MM55; assay: as above
Method in brief: as §1

Compound | growth ([1]; 25 µM) [%] | growth ([1]; 100 µM) [%] | growth ([2]; 25 µM) | growth ([2]; 100 µM)
CC(F)c1ncnc(NCCc2ccc(OC(F)(F)F)cc2)c1Cl (centres undefined) | 90.5 | 82.9 | – | –
CCOc1ccc(C(C)(C)COCc2cccc(Oc3ccccc3)c2)cc1 | 79.4 | 39.3 | 97% | 116%
O=[N+]([O-])/C=C1\NCCCS1 | 86.4 | 93.8 | – | –
O=C(NC(=O)c1c(F)cccc1F)Nc1ccc(Cl)c(Oc2ncc(C(F)(F)F)cc2Cl)c1 | 93 | 84 | 46.7% | 149%
N#CCNC(=O)c1cnccc1C(F)(F)F | 85.9 | 87.5 | – | –
CCc1nn(C)c(C(=O)NCc2ccc(Oc3ccc(C)cc3)cc2)c1Cl | 98.1 | 79.9 | 66.4% | 120%
Clc1cc(Cl)cc(Nc2nc3cnc(NC4CCCC4)cc3n2C2CCNC2)c1 (centres undefined) | 52.2 | 77.4 | 7.86% (active) | 6.79% (active)
CNC(=O)O/N=C(/C)SC | 86.2 | 89.3 | 112% | 137%
CCOCn1c(-c2ccc(Cl)cc2)c(C#N)c(Br)c1C(F)(F)F | 79.6 | 76.5 | – | –
Cc1c(COC(=O)[C@@H]2[C@H](C=C(Cl)C(F)(F)F)C2(C)C)cccc1-c1ccccc1 | 87.1 | 95.2 | – | –
CNC(=O)Oc1ccccc1OC(C)C | 92.8 | 97.7 | – | –
CCOP(=S)(OCC)Oc1cc(C)nc(C(C)C)n1 | 97.9 | 88.9 | 108% | 135%
CNC(=O)c1cc(Cl)cc(C)c1NC(=O)c1cc(Br)nn1-c1ncccc1Cl | 93.3 | 94.4 | 81.9% | 57%
C/C=C(\C)C(=O)O[C@H]1C[C@@H](OC(C)=O)[C@@]2(C(=O)OC)CO[C@H]3[C@@H](O)[C@@](C)([C@]45O[C@@]4(C)[C@H]4C[C@@H]5O[C@@H]5OC=C[C@@]54O)[C@H]4[C@]1(CO[C@]4(O)C(=O)OC)[C@@H]32 | 89.6 | 96.1 | – | –
CCN(CC)c1nc(C)cc(OP(=S)(OC)OC)n1 | 96 | 95.6 | – | –
CCN(Cc1ccc(Cl)nc1)/C(=C/[N+](=O)[O-])NC | 95.3 | 89.6 | – | –
Cc1nc(N(C)C)nc(OC(=O)N(C)C)c1C | 86.3 | 87.9 | 109% | 137%
CCOP(=S)(OCC)Oc1nc(Cl)c(Cl)cc1Cl | 92.9 | 69 | – | –
CC1(C)C(C=C(Cl)Cl)C1C(=O)OCc1cccc(Oc2ccccc2)c1 (centres undefined) | 70.4 | 98.3 | – | –
